An excerpt weighted towards active compounds, which were near 4.1% of everything screened.
hcDAF-12 act = H. contortus DAF-12 nuclear receptor activators, primary screen, cell-based, luminescence, HEK293, lit1-tk-luc reporter; HEK293 hcDAF-12 lit1-tk-luc reporter; 0% DMSO, 100% Δ7-dafachronic acid; activation, % at 6.8 µM; 370,000 compounds, 1.4% hits; AID 652067, 2013;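 active = activation above the mean of all tested compounds plus 3 SD, cut at about 5.5% in these data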;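 also: 100% = response to 3 µM Δ7-dafachronic acid high control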
hgDAF12 agonist = H. glycines DAF-12 receptor agonists, primary screen, cell-based, luminescence, HEK293, GAL4 fusion, UAS-luciferase. Nuclear hormone receptor DAF-12 (Heterodera glycines), GAL4 fusion. 370,000 compounds, 1.8% hits. activation, % at 6.8 µM. HEK293 GAL4-hgDAF12 UAS-luciferase reporter, agonist luminescence; normalized to butyrate control;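 active = activation above a cutoff set at the mean of all screened compounds plus 3 SD, cut at about 10% in these data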;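 also: 0% = DMSO wells and 100% = sodium butyrate wells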
ssDAF12 agonist = S. stercoralis DAF-12 nuclear receptor activators, primary screen, cell-based, luminescence, HEK293, GRIP1 co-expression, lit1-tk-luc; HEK293 ssDAF-12/GRIP1 lit1-tk-luc reporter; % of 3 µM dafachronic acid response; activation, % at 6.8 µM; 370,000 compounds, 1% hits;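 active = activation above the mean over all tested compounds plus 3 SD, cut at about 0.9% in these data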;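 also: 0% = DMSO-only wells and 100% = 3 µM delta7-dafachronic acid wells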
DAX1 inh-1 = DAX1 (NR0B1) inhibitors, primary screen, cell-based, HEK293, Gal4-DAX1, luciferase luminescence. Nuclear receptor subfamily 0 group B member 1 (Homo sapiens), P51843. AID 504766, 2011. HEK293 Gal4-DAX1 luciferase reporter. inhibition, % at 6.75 µM. 340,000 compounds, 0.99% hits;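 active = inhibition above the mean over all tested compounds plus 3 SD, cut at about 4.2% in these data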;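 also: 0% = DAX1-transfected cells with DMSO and 100% = empty-vector control cells with DMSO; inhibition shows as a rise in luminescence from relieved DAX1 repression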
DAX1 inh-2 = DAX1 (NR0B1) inhibitors on StAR promoter, primary screen, cell-based, luminescence, SF-1 (NR5A1), full-length DAX-1 | HEK293T StAR-luciferase reporter, SF-1/DAX-1 repression relief | inhibition, % at 6.8 µM | 370,000 compounds, 1.1% hits | AID 652010, 2013;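 active = inhibition above the mean over all tested compounds plus 3 SD, cut at about 3.6% in these data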;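 also: 0% = DAX-1 cells with DMSO and 100% = cells lacking DAX-1 with DMSO; higher inhibition means more luminescence from relief of DAX-1 repression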
DAX1 inh confirm = DAX1 (NR0B1) inhibitors relieving SF-1 repression, confirmation, cell-based, luminescence, HEK293T, full-length DAX-1, SF-1 activated StAR promoter; shares compounds with DAX1 inh-2; AID 652134, 2013; HEK293T StAR-promoter luciferase reporter, SF-1/DAX-1 repression; 2,400 compounds, 87% hits; inhibition, % at 6.8 µM;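 active = inhibition above the average of every tested compound plus 3 SD, cut at about 3.8% in these data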;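 also: 0% = DAX-1 cells with DMSO and 100% = no DAX-1 control cells with DMSO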
Target sequence (P51843 whole entry, looked up): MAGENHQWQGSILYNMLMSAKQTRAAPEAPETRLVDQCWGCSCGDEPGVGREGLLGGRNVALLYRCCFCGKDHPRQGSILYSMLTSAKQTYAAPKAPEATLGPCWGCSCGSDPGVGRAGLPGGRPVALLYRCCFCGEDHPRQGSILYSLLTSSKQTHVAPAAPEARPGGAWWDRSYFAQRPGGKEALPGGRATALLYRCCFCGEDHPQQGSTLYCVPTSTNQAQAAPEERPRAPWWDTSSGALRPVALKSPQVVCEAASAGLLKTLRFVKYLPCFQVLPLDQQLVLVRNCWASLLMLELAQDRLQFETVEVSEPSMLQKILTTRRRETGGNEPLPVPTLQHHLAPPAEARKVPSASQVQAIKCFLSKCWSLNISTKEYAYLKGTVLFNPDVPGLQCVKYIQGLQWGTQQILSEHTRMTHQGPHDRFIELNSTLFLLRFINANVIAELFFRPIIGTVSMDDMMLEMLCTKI
SF1 AF2mut Luc = StAR reporter signal changes without DAX1, counter-screen for DAX1 inhibitor project, cell-based, luminescence, AF-2 mutant SF-1, transactivation. shares compounds with DAX1 inh-2. HEK293 StAR-luciferase, SF-1 AF2 mutant. inhibition, % at 6.8 µM. 2,400 compounds, 78% hits. AID 652136, 2013;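 active = inhibition above the mean of all tested compounds plus 3 SD, cut at about 3% in these data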;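 also: 0% = DAX-1 transfected cells with DMSO and 100% = cells without DAX-1 with DMSO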
LXR ag = LXR agonists, Gal4 luciferase reporter, confirmation, counter-screen for hcDAF-12 agonist project, cell-based, luminescence, HEK293, H. contortus campaign. activation, % at 6.8 µM. HEK293 Gal4-LXR tk-luc reporter, 24 h; normalized: DMSO 0%, positive control 100%. AID 743027, 2013. 3,400 tested, under 10 active. shares compounds with hcDAF-12 act;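 active = mean percent activation of the reporter above a cutoff set as the average over tested compounds plus their standard deviation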
hcDAF12 conf = H. contortus DAF-12 receptor agonists, confirmation, cell-based, luminescence, HEK293, lit1-tk-luc, triplicate. shares compounds with hcDAF-12 act. HEK293 hcDAF-12 lit1-tk-luc reporter; % of Δ7-dafachronic acid response. activation, % at 6.8 µM. 3,400 compounds, 61% hits. AID 743032, 2013;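 active = mean activation across triplicate tests above the threshold derived from the earlier primary screen, cut at about 5.5% in these data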;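 also: 0% = DMSO only wells and 100% = 3 µM Δ7-dafachronic acid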
hgDAF12 ag = H. glycines DAF-12 receptor agonists, confirmation, cell-based, luminescence, HEK293, GAL4-LBD fusion; shares compounds with hgDAF12 agonist; HEK293 GAL4-hgDAF12 luciferase reporter, agonist mode; percent of butyrate response; activation, % at 6.8 µM; 3,300 compounds, 80% hits; AID 743050, 2013;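 active = mean activation over triplicate wells above the hit cutoff derived from the earlier primary screen, cut at about 11% in these data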;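 also: 0% = DMSO low control and 100% = 2 mM sodium butyrate high control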
LXR ag 2 = LXR agonists, Gal4 luciferase reporter, confirmation, counter-screen for hgDAF-12 agonist project, cell-based, luminescence, HEK293, H. glycines campaign. activation, % at 6.8 µM. 24 h. 3,300 tested, under 10 active. shares compounds with hgDAF12 agonist;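 active = mean activation of the triplicate above a set limit carried over from the primary screen, none filed active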
* hit, by the source's call.

What do the screens show for `Cc1cc(-c2ccc(S(=O)(=O)N3CCCCC3)s2)on1`?
hcDAF-12 act: -1; hgDAF12 agonist: 0; ssDAF12 agonist: -1; DAX1 inh-1: 1; DAX1 inh-2: 0

How did Cc1nc2ccc(N=NC3=C(O)CCCC3=O)cc2s1 do in these assays?
hcDAF-12 act: 2; hgDAF12 agonist: 9; ssDAF12 agonist: -1; DAX1 inh-1: 2; DAX1 inh-2: 1

What do the screens show for `CCOC(=O)c1c(C)[nH]c(C(=O)OCC(=O)Nc2cccnc2Cl)c1C`?
hcDAF-12 act: -2; hgDAF12 agonist: -3; ssDAF12 agonist: -1; DAX1 inh-1: 0; DAX1 inh-2: -2

Results for c1ccc(-c2nnc3sc(-c4ccncc4)nn23)cc1 ?
hcDAF-12 act: -2; hgDAF12 agonist: 6; ssDAF12 agonist: -2; DAX1 inh-1: 0; DAX1 inh-2: -1

Results for O=C(Nc1nc2ccc(Cl)cc2s1)c1cccc(N2C(=O)CCC2=O)c1 ?
hcDAF-12 act: 5; hgDAF12 agonist: 14*; ssDAF12 agonist: 0; DAX1 inh-1: 1; DAX1 inh-2: 5.0*; DAX1 inh confirm: 7.6*; SF1 AF2mut Luc: 4.1*; hgDAF12 ag: 10; LXR ag 2: 0

What do the screens show for `O=C(Nc1ccc2c(c1)OCO2)c1ccc(=O)[nH]n1`?
hcDAF-12 act: 1; hgDAF12 agonist: 3; ssDAF12 agonist: -1; DAX1 inh-1: -1; DAX1 inh-2: 2

Results for OC(c1ccccc1)c1nc(-c2cc3ccccc3o2)cs1 (stereo unspecified) ?
hcDAF-12 act: 5; hgDAF12 agonist: 17*; ssDAF12 agonist: 0; DAX1 inh-2: 6.9*; DAX1 inh confirm: 11*; SF1 AF2mut Luc: 6.4*; hgDAF12 ag: 15*; LXR ag 2: 1

Results for Cc1nnc(SCC(=O)Nc2nsc(-c3ccc(C(C)(C)C)cc3)n2)s1 ?
hcDAF-12 act: 7.3*; hgDAF12 agonist: 27*; ssDAF12 agonist: 1; DAX1 inh-1: 4.4*; DAX1 inh-2: 7.3*; DAX1 inh confirm: 11*; SF1 AF2mut Luc: 6.0*; LXR ag: 1; hcDAF12 conf: 6.9*; hgDAF12 ag: 19*; LXR ag 2: 1

What do the screens show for `Cc1onc(-c2ccccc2)c1C(=O)NN=Cc1cc(Cl)cc(Cl)c1O`?
hcDAF-12 act: -2; hgDAF12 agonist: -7; ssDAF12 agonist: 0; DAX1 inh-2: -2

Results for CCOC(=O)Nc1ccc2c(c1)C(=NNC(N)=S)c1ccccc1-2 ?
hcDAF-12 act: -3; hgDAF12 agonist: -5; ssDAF12 agonist: -2; DAX1 inh-1: -3; DAX1 inh-2: -5

Results for CCc1cccc(C)c1NC(=O)CN1C(=O)c2ccccc2S1(=O)=O ?
hcDAF-12 act: 0; hgDAF12 agonist: 1; ssDAF12 agonist: -1; DAX1 inh-1: 2; DAX1 inh-2: 0

How did Nc1ccc2c(c1)C(=O)c1ccccc1C2=O do in these assays?
hcDAF-12 act: 7.3*; hgDAF12 agonist: 17*; ssDAF12 agonist: 1; DAX1 inh-1: 2; DAX1 inh-2: 10*; DAX1 inh confirm: 7.2*; SF1 AF2mut Luc: 5.0*; LXR ag: 0; hcDAF12 conf: 2; hgDAF12 ag: 18*; LXR ag 2: 1

How did Cc1cc(C(=O)OCc2nc3ccccc3s2)c(C)o1 do in these assays?
hcDAF-12 act: 4; hgDAF12 agonist: 7; ssDAF12 agonist: -1; DAX1 inh-1: 1; DAX1 inh-2: 0

Results for O=C(c1ccc(F)c(S(=O)(=O)N2CCOCC2)c1)N1CCN(c2ccc(F)cc2)CC1 ?
hcDAF-12 act: -2; hgDAF12 agonist: 1; ssDAF12 agonist: -1; DAX1 inh-1: 0; DAX1 inh-2: 1

How did O=C(Nc1ccnn1C1CCN(Cc2cc(Cl)ccc2O)CC1)c1cccnc1 do in these assays?
hcDAF-12 act: 1; hgDAF12 agonist: -1; ssDAF12 agonist: -1; DAX1 inh-1: 2; DAX1 inh-2: -1

What do the screens show for `COc1ccc(C(=O)NC2=Nc3ccccc3N=C(C)C2c2ccccc2)cc1` (stereo unspecified)?
hcDAF-12 act: 8.9*; hgDAF12 agonist: 59*; ssDAF12 agonist: 0.9*; DAX1 inh-1: 18*; DAX1 inh-2: 9.6*; DAX1 inh confirm: 23*; SF1 AF2mut Luc: 19*; LXR ag: 0; hcDAF12 conf: 1; hgDAF12 ag: 39*; LXR ag 2: 0

Bioassay records: PubChem, The Scripps Research Institute Molecular Screening Center
